Hits are enriched below; roughly 2.3% of the tested compounds scored in any of these assays.
Mcl1 Bid PPI – Mcl-1/Bid binding inhibitors, primary screen, biochemical, TR-FRET, 1536-well | Induced myeloid leukemia cell differentiation protein Mcl-1 (Homo sapiens), Q07820 | TR-FRET Mcl-1/Bid-Dy647 peptide binding | inhibition, % at 21.7 µM | 220,000 tested, 0.97% active | AID 1021, 2008;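 active means compounds that cut the binding signal by more than half at the single screening dose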;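 further: His-tagged Mcl-1 with europium anti-His antibody binding Bid BH3 peptide; 0% = Mcl-1 plus peptide wells and 100% = peptide-only wells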
BCLXL inh – inhibitors of human Bcl-xL, primary screen, biochemical, fluorescence polarization, HTS; GST-Bcl-xL / FITC-Bim BH3 peptide fluorescence polarization; AID 2129, 2009; 320,000 tested, 0.7% active; inhibition, % at 10.9 µM;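 active means inhibition above the mean of all tested compounds plus 3 SD, cutoff set per campaign, cut at about 30% in these data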;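 further: 0% = DMSO wells and 100% = unlabeled Bim-BH3 peptide competitor; inhibitors lower millipolarization by displacing the labeled peptide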
Mcl1-Noxa inh – Mcl-1/Noxa binding inhibitors, primary screen, biochemical, TR-FRET, 1536-well. Induced myeloid leukemia cell differentiation protein Mcl-1 (Homo sapiens), Q07820. TR-FRET Mcl-1/Noxa peptide binding, 2 h. inhibition, % at 21.7 µM. 220,000 tested, 1.5% active;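 active means compounds that cut the protein-peptide binding signal by more than 50% relative to plate controls in a single-dose test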;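 further: His-tagged Mcl-1 with rhodamine Noxa BH3 peptide and terbium anti-His antibody; 0% = Mcl-1 plus Noxa peptide wells and 100% = peptide-only wells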
Bim-Mcl-1 – inhibitors of Bim peptide binding to Mcl-1, primary screen, biochemical, bead-based flow cytometry, multiplex; inhibition, % at 10 µM; AID 1009, 2008; Induced myeloid leukemia cell differentiation protein Mcl-1 (Homo sapiens), Q07820; 190,000 tested, 0.1% active; Bim peptide-Mcl-1 binding; in the data active means inhibition above about 40%;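 further: 0% = no compound tracer wells and 100% = peptide blocker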
MCL1-BIM inh – inhibitors of MCL1 binding to BIM-BH3, primary screen, biochemical, fluorescence polarization. Induced myeloid leukemia cell differentiation protein Mcl-1 (Homo sapiens), Q07820. GST-MCL1 / FITC-Bim-BH3 fluorescence polarization. inhibition, % at 10.9 µM. 320,000 tested, 0.68% active;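 active means inhibition above the mean inhibition of all tested compounds plus 3 SD, set per campaign, cut at about 40% in these data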;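 further: 0% = DMSO wells and 100% = unlabeled Bim-BH3 peptide control; higher means more loss of mP so more displacement of Bim peptide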
GLD-1 TGE inh – GLD-1/TGE RNA complex disruptors, primary screen, biochemical, fluorescence polarization. inhibition, % at 5.96 µM. purified GLD-1 + fluorescein TGE RNA. Female germline-specific tumor suppressor gld-1 (Caenorhabditis elegans), Q17339. 320,000 tested, 0.44% active;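 active means percent inhibition above a per-plate cutoff, the plate mean of test compounds plus 3 SD, cut at about 30% in these data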;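 further: 0% = DMSO wells with GLD-1 and probe and 100% = wells lacking GLD-1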
Target sequence (Q17339 whole entry, looked up): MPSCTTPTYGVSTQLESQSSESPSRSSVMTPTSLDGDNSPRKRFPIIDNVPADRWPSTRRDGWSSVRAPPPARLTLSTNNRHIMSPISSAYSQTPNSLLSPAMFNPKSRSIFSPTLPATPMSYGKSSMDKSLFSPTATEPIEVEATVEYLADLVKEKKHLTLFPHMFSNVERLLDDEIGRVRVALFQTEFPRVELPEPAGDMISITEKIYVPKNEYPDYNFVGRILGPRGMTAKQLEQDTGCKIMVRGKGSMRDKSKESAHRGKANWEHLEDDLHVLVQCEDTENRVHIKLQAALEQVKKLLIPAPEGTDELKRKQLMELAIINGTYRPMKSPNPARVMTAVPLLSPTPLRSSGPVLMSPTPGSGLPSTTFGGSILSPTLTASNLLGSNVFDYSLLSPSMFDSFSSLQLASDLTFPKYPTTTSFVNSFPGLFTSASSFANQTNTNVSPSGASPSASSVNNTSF
GLD-1 TGE cf – GLD-1/TGE RNA binding inhibitors, retest, confirmation, biochemical, fluorescence polarization, triplicate; inhibition, % at 5.96 µM; AID 2459, 2010; GLD-1/FL-TGE RNA fluorescence polarization; 550 tested, 10% active; shares compounds with GLD-1 TGE inh;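 active means average inhibition across triplicates above the hit cutoff set in the primary screen, cut at about 32% in these data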;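 further: 0% = GLD-1 with RNA probe and DMSO and 100% = wells lacking GLD-1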
An asterisk follows results filed as active; . = no result shown.

SMILES	Mcl1 Bid PPI	BCLXL inh	Mcl1-Noxa inh	Bim-Mcl-1	MCL1-BIM inh	GLD-1 TGE inh	GLD-1 TGE cf
COc1cccc(C(=O)NN2CC(O)=C(c3nc4ccccc4s3)C2=N)c1	-21	0	13	1	1	31*	-7
CCOC(=O)CSc1nnc(CSc2nc(C)cc(C)n2)n1Cc1ccco1	-13	9	8	0	10	36*	2
COC(=O)CN1C(=O)N/C(=C/c2ccc(C)o2)C1=O	-26	29	33	-3	26	63*	-8
O=C(N/N=C/c1ccoc1)c1cccc(OC(F)(F)C(F)F)c1	.	5	.	.	7	-5	.
COC(=O)c1sc(-c2ccc(Cl)cc2)cc1NC(=O)c1ccccc1C(=O)O	4	3	-18	.	1	8	.
CCOc1ccc2[nH]c(=O)c(CN(Cc3cccs3)Cc3nnnn3C(C)(C)CC)cc2c1	9	7	-2	0	4	109*	-5
Cc1ccc2c(c1)N(CC(=O)NC1CCCC1)C(=O)CO2	.	5	.	.	5	-3	.
CCN(c1ccccc1)S(=O)(=O)c1ccc(Cl)c(NC(=O)CSc2n[nH]c(N)n2)c1	-36	-1	-1	0	-2	39*	0
CC(C)N1CC2=C(OC(N)=C(C#N)C2c2cccnc2)/C(=C/c2cccnc2)C1 (centres undefined)	-59	45*	-9	2	37	39*	5
O=C(Nc1ccccc1)Nc1ccc2ocnc2c1	-22	7	-1	1	-2	-3	.
CCCc1[nH]nc2c1C1(CCN(C(=O)OCc3ccccc3)CC1)C(C#N)=C(N)O2	-17	2	3	1	6	-4	.
O=C(O)[C@@H]1[C@@H]2C[C@@H]2CN1c1ncccc1[N+](=O)[O-]	-32	47*	19	-1	47*	39*	-2
O=C(Cc1c(F)cccc1Cl)Nc1ccccc1C(=O)N1CCOCC1	.	5	.	.	1	5	.
Nn1c(SCC(=O)NC2CCCCC2)nnc1-c1ccccc1F	.	4	.	.	-1	0	.
c1cc2c3c(cccc3c1)C(N1CCOCC1)=N2	-16	29	19	.	31	45*	32*
COc1ccc(/C=C(\CC(=O)O)c2nc3ccccc3s2)cc1O	-3	7	25	0	0	55*	39*
